Measured values taken from PubChem BioAssay AID493203 (National Center for Advancing Translational Sciences (NCATS), 2011).
Records with an inconclusive call do not appear. A number with no mark means an inactive call. Activity calls are given as the source filed them. The call rests on the fitted dose curve; in most records, active means well fitted activation curve with a large enough effect; inconclusive means small, poorly fitted or top-dose-only effect; inactive means flat fitted curve, though single readings scatter.

assay: qHTS Assay for NPC1 Promoter Activators: Initial hit validation from the primary screen; conditions: Huh7 NPC1 promoter-luciferase reporter, luminescence, 24 h; series mostly up to 46.1 µM; activity, positive = activation: at the top concentration;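 on activity, positive = activation: reporter driven by the mutant form of the NPC1 promoter; % of control where 0% means no effect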
Procedure, shortened: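 Promoter activation measured as luciferase luminescence (Amplite reagent, 10 minutes ambient) after 24 hours' compound exposure at 37C. Cells: NPC1-luciferase Huh7, 1500 per well, reduced-serum OP-MEM I plus 10% FBS.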
Potency means the concentration at half of the fitted maximal effect.

First: COCCNC(=O)Cn1nc(-c2ccccc2)c2ccccc2c1=O
Second: CC1(C)CC(=O)c2c(O)c(-c3ccccc3)c(=O)n(-c3ccccc3)c2C1
The “activity, positive = activation” value of the first is lower: -1.52% for the first, 4.96% for the second.

Compared with `CCOC(=O)C1(Cc2cccc(Cl)c2)CCCN(C(=O)CCSC)C1` (centres undefined), `O=C(CCCC(=O)N(CC(=O)NC1CCCCC1)c1cccc(F)c1)Nc1ccccn1` is lower in “activity, positive = activation” value: 10.7% for the first, 5.64% for the second.

First: O=C(c1cc2cc([N+](=O)[O-])ccc2oc1=O)n1cccn1
Second: NNC(=O)c1cccc(S(=O)(=O)Nc2cc(Cl)ccc2Cl)c1
The “activity, positive = activation” value of the first is higher: 9.78% for the first, 2.99% for the second.

First: CCCCn1c(CCNC(=O)c2cccs2)nc2ccccc21
Second: COc1ccccc1OCCCC(=O)NCc1ccco1
The “activity, positive = activation” value of the first is lower: -12.1% for the first, -0.92% for the second.

Going from `COc1ccc(NC(=O)CCCN2C(=O)C(c3ccccc3)Oc3cccnc32)cc1OC` (centres undefined) to `Cn1c(CCN2CCN(c3ccccc3)CC2)nc2cc(NC(=O)c3ccco3)ccc21`, the “activity, positive = activation” value rises from -7.4% to 7.93%.

First: CN(C)C(=O)[C@H]1C[C@H]1[C@@H](O)[C@H](CO)NC(=O)[C@H](COCc1ccccc1)NC(=O)OC(C)(C)C
Second: CCC(=O)N1c2ccccc2NC2=C(C(=O)CCC2)C1c1ccc(N(C)C)cc1 (centres undefined)
The “activity, positive = activation” value of the first is lower: -3.05% for the first, -2.04% for the second.

Compared with `Cc1ccc(C(=O)Nc2nnc(S(=O)(=O)N3CCOCC3)s2)cc1`, `Cc1ccc(C(=O)NC2CCN(CC(=O)Nc3c(C)cc(C)cc3C)CC2)cc1` is lower in “activity, positive = activation” value: 13% for the first, -6.42% for the second.

Going from `COCc1cc(C)nc(N/N=C/c2ccc(-c3ccc(Cl)cc3[N+](=O)[O-])o2)c1C#N` to `O=C(N/N=C/c1ccc(-c2ccc(Br)cc2)o1)c1ccc2c(c1)OCO2`, the “activity, positive = activation” value rises from 3.22% to 14.3%.

First: COC(=O)c1ccccc1NC(=O)c1ccc(-c2ccc(Br)cc2)o1
Second: CC(=O)[C@@H]1[C@@H](C(=O)c2ccc(C)cc2)[C@]2(C(=O)Nc3ccccc32)[C@H]2C=Cc3cc(F)ccc3N12
The “activity, positive = activation” value of the first is lower: -2.77% for the first, 3.97% for the second.

First: CC(=O)NC(CCCN1C(=O)c2ccccc2C1=O)c1nnn(C)n1 (centres undefined)
Second: CC(Sc1nnc(C(F)(F)F)n1C)C(=O)Nc1ccc(S(N)(=O)=O)cc1 (centres undefined)
The “activity, positive = activation” value of the first is higher: 0.69% for the first, -2.17% for the second.

Compared with `NC(=O)C1(NC(=O)[C@@H]2CC3(CC(c4cccc(NC(=O)[C@@H]5CCC(=O)N5)c4)=NO3)CN2C(=O)c2ccccc2)CC1` (some centres undefined), `COc1ccc(/C=C\c2onc(C)c2S(=O)(=O)N2CCC(C(=O)NCCC(C)C)CC2)cc1` is lower in “activity, positive = activation” value: 3.18% for the first, -0.647% for the second.

Going from `Cc1c(C(O)CN2CCN(Cc3ccc4c(c3)OCO4)CC2)c2ccccc2n1C` (centres undefined) to `O=C(/C=C/c1ccco1)NCC1OCCc2ccccc21` (centres undefined), the “activity, positive = activation” value rises from -7.59% to 2.53%.

In the case of `COc1ccc(OC)c(S(=O)(=O)N2CCN3CCCC3C2)c1` (centres undefined), the “activity, positive = activation” value is reported as -2.34%.

For `CCOC(=O)CSc1nc2cc(C)ccc2cc1C#N`, the Potency was 499 nM (active).
For `COc1ccccc1C(=O)Nc1nnc(SCC(=O)NC2CCCC2)s1`, the Potency was 705 nM (active).
With `N#C/C(=N\Nc1ccc(Cl)cc1)C(=N)N1CCCCC1` the Potency was 281 nM (active).
For `Cc1cc(C)c2c(N)c(C(=O)Nc3ccc([N+](=O)[O-])cc3)sc2n1`, the Potency was 396 nM (active).
With `N#CC/C(N)=N/NC(=O)CCCNc1ncc(C(F)(F)F)cc1Cl` the Potency was 15800 nM (active).
For `O=C(NCCc1ccccc1)c1cc2ncc(Br)cn2n1`, the Potency was 14100 nM (active).
For `Nc1ccc(C(=O)Nc2ccccc2N)cc1`, the Potency was 15800 nM (active).
With `Cc1ccc(CNC(=O)Nc2ccc(C)cc2)cc1` the Potency was 25000 nM (active).
For `O=C(COc1ccccc1F)Nc1ccc(-c2nc3ccccc3s2)cc1`, the Potency was 250 nM (active).
